# Screens as filed in PubChem.
# The full list was thinned out, with hits kept by preference.
# APEX1 inh – blocks human APE1 abasic DNA cleavage | hit rate 0.35% among 350,000 | recombinant APE1, TAMRA/BHQ-2 abasic DNA cleavage fluorescence | AID 2517 | Potency, µM (top dose mostly 65.8 µM), without a hit: top-dose activity change, negative = inhibition, hits mostly inhibitors;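 note: plate controls were vehicle for no effect and reference inhibitor for full effect; nearly all actives have a fitted effect of over 55% in size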
# Target sequence (P27695 whole entry, looked up): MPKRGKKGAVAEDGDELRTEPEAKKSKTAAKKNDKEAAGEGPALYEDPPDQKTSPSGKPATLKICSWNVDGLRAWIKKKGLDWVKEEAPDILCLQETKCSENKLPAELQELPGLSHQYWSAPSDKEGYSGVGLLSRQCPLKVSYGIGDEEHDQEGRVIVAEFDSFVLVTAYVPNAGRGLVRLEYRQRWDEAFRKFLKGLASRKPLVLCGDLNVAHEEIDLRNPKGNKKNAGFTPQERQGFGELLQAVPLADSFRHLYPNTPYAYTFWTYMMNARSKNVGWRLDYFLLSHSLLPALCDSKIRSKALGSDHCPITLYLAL
#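 Enzyme (0.75 nM final) and test compound are incubated 15 min at room temperature before adding 50 nM quenched THF abasic-site duplex. Cleavage dequenches TAMRA, followed at 525/598 nm over three reads one minute apart.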
# L3MBTL1 inh – L3MBTL1 (human) inhibition | hit rate 0.66% among 230,000 | Potency, µM (titrated, usually from 57.1 µM), for inactives: at the highest dose activity, negative = inhibition, usual class: inhibitors | Q9Y468 | AlphaScreen L3MBTL1–H3K9me1 peptide binding; note: nearly all actives have a fitted effect of over 60% in size
#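 AlphaScreen assay: L3MBTL1 (50 nM final) was preincubated 30 min at room temperature with biotinylated H3(1-15)K9me1 peptide (75 nM final), then 30 min with library compounds; streptavidin donor and nickel chelate acceptor beads (10 ug/mL final) added, 30 min dark.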
# KDM4E inh – JMJD2E (human) inhibition | B2RXH2 | JMJD2E catalytic domain, FDH-coupled NADH fluorescence (FDH is formaldehyde dehydrogenase) | Potency, µM (doses to about 57.1 µM), for the others: at the top dose activity change, negative = inhibition, hits mostly inhibitors | hit rate 1.6% among 230,000 | AID 2147; active = well fitted inhibition curve with a large enough effect, not every such curve was filed as active; inconclusive = small, poorly fitted or top-dose-only effect, or another doubt; inactive = no such curve, though single readings can be large or run the other way;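 note: 0% = wells with enzyme and -100% = buffer wells without enzyme; nearly all actives have a fitted effect of over 50% in size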
# Target sequence (B2RXH2 1-337 limits assumed): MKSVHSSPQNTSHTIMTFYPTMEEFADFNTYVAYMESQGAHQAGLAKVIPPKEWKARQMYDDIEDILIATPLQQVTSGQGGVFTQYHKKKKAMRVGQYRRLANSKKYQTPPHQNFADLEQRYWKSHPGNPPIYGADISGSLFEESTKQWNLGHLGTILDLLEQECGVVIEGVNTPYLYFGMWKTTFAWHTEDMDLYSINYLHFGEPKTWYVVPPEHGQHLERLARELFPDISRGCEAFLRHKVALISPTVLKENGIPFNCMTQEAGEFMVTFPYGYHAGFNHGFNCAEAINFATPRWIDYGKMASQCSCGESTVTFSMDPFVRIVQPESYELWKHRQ
# RECQ1 inh – inhibitors of human RECQ1 DNA helicase; P46063; RECQ1 DNA unwinding, red fluorescence kinetic read; Potency, µM (titrated, usually from 57.3 µM), inactives show at the top dose activity, negative = inhibition, usual class: inhibitors; hit rate 0.54% among 240,000;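 note: plate controls were vehicle for no effect and no enzyme for full effect; nearly all actives have a fitted effect of over 30% in size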
#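 RECQ1T1 50 nM; forked duplex (20 bp + 30-nt ss tails) 200 nM, ATP 2 mM final; pH 8.0, 2 mM MgCl2, 2.5 ug/ml poly(dI-dC); 15 min compound preincubation; discontinuous kinetic read over 2 h at RT.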
# BLM helicase inh – inhibitors of human Bloom syndrome helicase BLM; P54132; recombinant BLM DNA unwinding, fluorescence dequenching; Potency, µM (highest dose often 56.1 µM), for the others: top-dose activity change, negative = inhibition, usual class: inhibitors; hit rate 0.2% among 350,000; AID 2528;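 note: plate controls were vehicle for no effect and no enzyme for full effect; nearly all actives have a fitted effect of over 35% in size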
# TDP1 inh – inhibitors of human tyrosyl-DNA phosphodiesterase TDP1; Q9NUW8; recombinant TDP1, AlphaScreen DNA substrate cleavage; Potency, µM (highest dose often 130 µM), inactives show top-dose activity change, negative = inhibition, most hits filed as inhibitors; hit rate 0.28% among 350,000; AID 485290; note: nearly all actives have a fitted effect of over 40% in size
#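 Compounds were preincubated with Tdp1 (1 nM final) for 15 min at room temperature before substrate (15 nM final) started a 5 min reaction; beads (10 ug/ml final) were then added for 10 min before AlphaScreen detection.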
# An asterisk follows results filed as active; i = inactive; ? = inconclusive; · = not tested or not shown. Unless noted, calls come from the whole dose curve; as a rule, active = well fitted curve in the direction sought with a large enough effect; inconclusive = small, poorly fitted or top-dose-only effect, or another doubt; inactive = no such curve, though single readings can be large; an effect the other way counts as inactive or inconclusive. Unless noted, % is set by controls: 0 for no effect and ±100 for the full control effect; potency is the fitted concentration of half-maximal effect.
SMILES,APEX1 inh,L3MBTL1 inh,KDM4E inh,RECQ1 inh,BLM helicase inh,TDP1 inh
Cc1ccc(O)c(N=Cc2sc3ccccc3c2Cl)c1,17%,0%,25µM*,-5%,-3%,8%
CCOc1cc(CNc2ccc(N3CCCC3)cc2)cc(Cl)c1OC,-1%,?,16µM*,-1%,-12%,8%
O=C(N/N=C/c1cc([N+](=O)[O-])ccc1O)c1ccncc1,18%,?,10µM*,12%,-4%,13%
C=CCc1cccc(/C=N/NC(=O)c2ccccc2Br)c1O,?,·,25µM*,-12%,-8%,0%
COc1cc2c(c(OC)c1OC)-c1c(cc(OC)c(OC)c1OC)CC(C)C(C)C2 (centres undefined),-1%,·,·,-7%,-12%,6%
CC(C)c1ccc(N2C(=O)CC(Sc3ncn[nH]3)C2=O)cc1 (centres undefined),18%,·,1.6µM*,i,0%,?
CC(C)(C)OC(=O)C[C@@H]1C/C=C\C[C@@H](CC(=O)N(CCO)Cc2ccccc2)C(=O)N[C@H](C(C)(C)C)COC1=O,12µM*,-5%,·,·,·,-3%
Cc1onc(-c2ccccc2)c1C(=O)NC(=S)NNC(=O)c1ccco1,-3%,6%,-23%,-8%,-2%,10%
O=C(Cc1cccs1)N/N=C/C=C\c1ccco1,-7%,-21%,?,?,-15%,-1%
CN(C)c1ccc(NC(=O)CN2CCC(N3CCCCC3)CC2)cc1,17%,·,32µM*,i,-2%,-4%
CC(C)C[C@@H](C=O)NC(=O)[C@H](CC(C)C)NC(=O)[C@H](CC(C)C)NC(=O)OCc1ccccc1,-8%,·,·,i,·,10%
Cc1ccc(S(=O)(=O)N2CCCCC2)cc1C(=O)Nc1cccnc1,3%,-4%,-2%,?,-19%,20µM*
O=C(CCN1C(=O)/C(=C\C=C\c2ccccc2)SC1=S)Nc1ccc(C(=O)O)cc1,13µM*,·,·,·,?,14µM*
Oc1ccc(COC2CCCC2)c2cccnc12,8%,20µM*,·,·,·,·
COC(=O)c1ccccc1NC(=O)c1ccc(-c2ccc(Br)cc2)o1,8%,·,3.5µM*,-1%,-3%,-2%
CC(=O)OCCN1C(=O)c2c(C)nc3ccc(S(=O)(=O)N4CCOCC4)cc3c2C1=O,12%,·,·,-15%,-14%,6%
CCc1ccc(NC(=O)CSc2nc3ncccc3[nH]2)cc1,·,·,·,·,-6%,2%
CCOC(=O)/C(=C\C=C1/Sc2cc(OCC)c(OCC)cc2N1CC)C(C)=O,15%,-13%,-5%,-15%,-8%,-1%
CCOc1cccc(/C=N/NC(=S)Nc2cc(S(=O)(=O)N3CCOCC3)ccc2N2CCOCC2)c1O,-5%,?,32µM*,-4%,-5%,8%
COc1ccc2c(c1OC)C(=O)OC2c1ccc(O)cc1 (centres undefined),·,·,·,·,·,0%
Nc1ccc2oc(=O)ccc2c1I,3%,·,·,-13%,2%,3%
Clc1cccc(-c2ccc(CNCc3ccccn3)o2)c1,21%,22µM*,·,·,2%,·
COCCCn1c(=O)/c(=C\c2ccc(OC(F)F)c(OC)c2)s/c1=C(/C#N)C(=O)NCCOC,14%,15%,4%,12%,-3%,0%
O=C1c2ccccc2C(=O)N1c1cc(=O)c2ccccc2[nH]1,·,·,·,·,·,2%
N#Cc1no[n+]([O-])c1-c1ccccc1,11%,·,·,·,·,·
SMILES,APEX1 inh,L3MBTL1 inh,KDM4E inh,RECQ1 inh,BLM helicase inh,TDP1 inh
COc1cccc(/C=N/NC(=S)Nc2cccc(C(=O)O)c2)c1O,-3%,·,28µM*,-3%,-1%,6%
Cc1noc(C)c1-c1cncnc1NC1CC1,7%,·,-2%,-13%,1%,28µM*
Cc1ccc(C(=O)NCc2ccc3c(c2)CCN3C(=O)c2ccc(C)cc2)cc1,·,·,·,·,-3%,1%
O=C(COc1ccccc1)NCC(=O)N/N=C/c1ccc(O)cc1O,12%,·,14µM*,12%,-2%,4%
N#Cc1c(N)oc(-c2ccccc2)c1-c1ccccc1,0%,0%,-18%,-5%,-4%,5%
O=C1CSC(=S)N1/N=C/c1cccnc1,0%,·,-1%,-2%,-17%,·
CN(C)c1ccc(N/C=C/C(=O)c2ccc(F)cc2)cc1,-5%,-20%,13µM*,10%,-3%,7%
Cc1[nH][nH]c(=O)c1C(c1ccc(-c2cccc(C(=O)O)c2)o1)c1c(C)[nH][nH]c1=O,18µM*,25µM*,26%,?,-1%,8.9µM*
CN1C(=O)C(CC(=O)O)S/C1=N\N=C\c1ccc(O)cc1O (centres undefined),2%,-11%,25µM*,-5%,-2%,5%
COc1ccc(C2Nc3ccccc3C(=O)N2Cc2ccc(-c3ccccc3)cc2)cc1COc1ccc(NC(C)=O)cc1 (centres undefined),·,·,·,·,·,-3%
c1ccc2c(c1)CC/C2=N/Nc1nc2ccccc2[nH]1,-9%,-22%,0%,35µM*,-6%,11%
COCCN(C(=O)COC(=O)/C=C/c1ccco1)c1c(N)n(Cc2ccccc2)c(=O)[nH]c1=O,?,·,·,·,-9%,25µM*
O=Cc1ccc(-n2cncn2)cc1,?,·,7.1µM*,i,-1%,-1%
C=CCCn1c(Cl)c(C#N)sc1=O,-8%,·,·,-2%,-1%,7%
